Screens as filed in PubChem BioAssay.
TTR transcr act: increases transthyretin transcription. SH-SY5Y TTR promoter Gaussia luciferase, luminescence; 100% = recombinant luciferase protein wells. activation, % at 16.7 µM. 92,000 compounds, 1.3% hits. AID 1117267;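 active means activation above the mean of all tested compounds plus 3 SD, cut at about 9.5% in these data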;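 further: cells exposed to compounds for one day before reading; 0% = median of all test compound wells on the plate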
HuH7 TTR inh: HuH7 TTR transcription inhibition, counter-screen. HuH7 TTR promoter-Gaussia luciferase reporter, luminescence. 1,100 compounds, 4% hits. shares compounds with TTR transcr act. inhibition, % at 16.7 µM. AID 1117279;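 active means average inhibition above the solvent-only control wells' mean plus 3 SD, cut at about 15% in these data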;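 further: 0% = cells with DMSO only and 100% = cells with inhibitor control FD; inhibitors lower well luminescence so higher value means more inhibition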
TTR act confirm: human TTR transcription activation, confirmation; 1,100 tested, under 10 active; activation, % at 16.7 µM; SHSY5Y TTR promoter Gaussia luciferase, luminescence; 100% = purified Lucia enzyme wells, no cells; shares compounds with TTR transcr act;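 active means mean activation above a set limit taken from the earlier primary screen, cut at about 11% in these data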;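 further: 0% = DMSO-treated cells and 100% = recombinant Lucia luciferase without cells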
Starred values were filed as active, the others as inactive. This excerpt belongs to a sample that is enriched for hits.

SMILES | TTR transcr act | others
COc1cc(OC)c2ccc(=O)oc2c1C(CC(=O)N1CCOCC1)c1ccc2c(c1)OCO2 (centres undefined) | 14* | HuH7 TTR inh=0;TTR act confirm=-1
COC(=O)C(CSCc1ccccc1)NC(=O)CCNC(=O)OCc1ccccc1 (centres undefined) | 14* | HuH7 TTR inh=-16;TTR act confirm=0
COc1ccc(C(C)(C)C)cc1S(=O)(=O)NCC1CCCO1 (centres undefined) | 1
C#CCNC(=O)C[C@H]1C[C@@]2(C(=O)OC)C(=C[C@H](C(C)C)O[C@@H]2C2CC2)N(Cc2ccc(Cl)cc2Cl)C1=O | 2
CSc1ccccc1NC(=O)CN(C)CC(=O)Nc1ccccc1C(F)(F)F | 12* | HuH7 TTR inh=-19;TTR act confirm=0
c1nc(NCC2CCCC2)c2cc(-c3ccc4c(c3)OCO4)ccc2n1 | -1
C=CC[C@@H](CC(=O)NCCO)C(=O)N[C@@H](C)COC(=O)[C@@H](CC=C)Cc1ccc(F)cc1 | 21* | HuH7 TTR inh=-15;TTR act confirm=0
COc1cccc2cc(C(C)N(CCCN3CCOCC3)C(=S)Nc3cccc(C)c3)oc12 (centres undefined) | -1
CC(C)NCCOCCOc1ccccc1F | 11* | HuH7 TTR inh=-9;TTR act confirm=1
C=CCN(C(=O)c1csnn1)C(C(=O)NCc1ccc(F)cc1)c1ccccc1 (centres undefined) | -2
Cc1ccc(NC(=O)C2(C)CCN2CCc2ccccc2)cc1O (centres undefined) | 0
Cc1ccccc1CN1CCCCC(NC(=O)C(C)(C)C)C1=O (centres undefined) | 2
CCCC[C@H]1C2CC(OC(=O)NCCCC(=O)OCC)C(C2)[C@H]2CCCCN21 (some centres undefined) | 2
CC1CCCN(C(=O)CCc2ccccc2)C1 (centres undefined) | 1
Cc1ccc(C(=O)NCC(=O)N(C)CC(=O)Nc2c(Cl)cccc2Cl)s1 | 0
FC(F)(F)c1ccccc1-n1c(-c2cnccn2)n[nH]c1=S | -2
CCOC(=O)c1nc(N/N=C/c2ccccc2)sc1Br | 6
Cc1cc(C)c(C(=O)N2CCCC(C(=O)c3cc(F)ccc3F)C2)o1 (centres undefined) | 3
COc1ccc(N=Cc2c[nH][nH]c2=O)cc1 | -1
COc1cccc(CN2CCNC(=O)C2CC(=O)NC2CCCCCCC2)c1 (centres undefined) | -2
COc1ccccc1CNC1CCC12CCC(c1ccccc1)CC2 (centres undefined) | 0
CCC(C)[C@H](NC(=O)N1CC(=O)Nc2ccccc21)C(=O)N[C@@H](Cc1c[nH]c2ccccc12)C(=O)O (some centres undefined) | 12* | HuH7 TTR inh=-22;TTR act confirm=0
CCOC(=O)c1sc(N)nc1-c1ccccc1 | 1
CCOc1ccc(NC(=O)CN(C)C(=O)c2ccc3c(c2)C(=O)N(CCC(C)C)C3=O)cc1OCC | 4
Cc1cc(C)n2nc(C(=O)OCC(=O)c3ccccc3)nc2n1 | 0
SMILES | TTR transcr act | others
CC1O[C@@H](O[C@H](C)CC[C@@H](C)O)C(O)C[C@H]1O (some centres undefined) | 2
CCCC[C@H]1C2CC(OC(=O)Nc3cccc(Br)c3)C(C2)[C@H]2CCCCN21 (some centres undefined) | 0
C[C@@H]1COc2cc(Br)ccc2S(=O)(=O)N1Cc1cn(CCC2OCCO2)nn1 | 1
COc1cc(/C=C/C(=O)O)cc(S(=O)(=O)NNC(=O)c2cc(C)oc2C)c1OC | 4
O=c1ccncn1C1OC(CO)C(O)C1O (centres undefined) | 13* | HuH7 TTR inh=-11;TTR act confirm=1
CN(C(=O)COC(=O)c1c2c(nc3ccccc13)CCCC2)c1c(N)n(Cc2ccccc2)c(=O)[nH]c1=O | 0
COc1ccc(N=C2SCC(=O)N2Cc2ccccc2)cc1 | -1
CSCC[C@H](NC(=O)[C@H]1CC[C@H](CNC(=O)[C@@H]2CCCN2)CC1)C(=O)O | 1
Cc1c(C(=O)N(Cc2ccc(N(C)C)cc2)C2CCS(=O)(=O)C2)oc2ccccc12 (centres undefined) | 0
COc1ccccc1CNC(=O)C[C@@H]1C[C@H]2c3cc(NC(=O)c4ccc5c(c4)OCO5)ccc3O[C@H]2[C@@H](CO)O1 | -1
COCCNc1nnc(SCC(=O)NC(=O)c2ccccc2)s1 | -1
O=C(Nc1ccc2ncccc2c1)c1ccccc1Cl | 11* | HuH7 TTR inh=-7;TTR act confirm=-1
O=C(N/N=C/C=C/c1ccccc1)c1cc(C2CC2)[nH]n1 | 1
CN(C)NC(=S)Nc1cccc(Cl)c1 | 1
O=P(CCc1ccccc1)(c1ccccc1)c1ccccc1 | 0
CC1=C(C(=O)N(C(C)C)C(C)C)CC(CC(=O)NCc2cccs2)C(=O)N1Cc1ccc(F)cc1 (centres undefined) | 1
Nn1c(-c2ccccc2)nc2ccccc2c1=O | 3
CC1=C(C(=O)N2CCCC(N3CCN(c4cccc(C(F)(F)F)c4)CC3)C2)OCCO1 (centres undefined) | 11* | HuH7 TTR inh=-6;TTR act confirm=0
O=C(c1ccccc1)n1ccc2ccc(-c3ccc4ccn(Cc5ccccc5)c4c3)cc21 | 1
Nc1ncnc(N2CCOCC2)c1N | 0
CC(C)Cn1c(-c2ccccc2)nc(=S)c2c1CCCC2 | 0
